Among the data in PubChem BioAssay (NCI) are growth values, retold here.

About 83,000 compounds went through this panel and 20% of them were active in at least one assay; those are over-represented in the sample as a whole.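 Each cell line was grown in a 96-well plate and treated with one concentration of compound for 48 hours. Values below 10 were considered active.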 The source made the active and inactive calls.

The subject of this assay is NCI/ADR-RES ovarian. As to the kind of experiment: NCI-60 one-dose screen, 48 h (100 = growth as untreated, 0 = no growth, -100 = all killed). Conditions: 10 µM unless noted.
Regarding `CCC1S/C(=N\N=C(/C)c2cccs2)N(c2ccccc2)C1=O` (configuration not stated), the growth is 99% (inactive).
Under `COc1ccc2c(c1)/C(=C/c1c(-c3cc(OC)c(OC)c(OC)c3Br)nc3sccn13)C(=O)N2` stands 92.2% (inactive).
With `N#CC(C#N)=C(C#N)c1c[nH]c2ccccc12`, the growth is 96.1% (inactive).
In the case of `CNC(=O)NN`, the growth is 105% (inactive).
Then `ClC1c2ccccc2CCc2ccccc21`, with 116% (inactive).
Then `COc1ccc(-c2cc3ccc(N(C)C)cc3nc2N)c(F)c1`, with 26% (inactive); and `CCOC(=O)C(C)(CSSCC(C)(NC(=O)c1ccc2ccccc2c1)C(=O)OCC)NC(=O)c1ccc2ccccc2c1` (configuration not stated), with 105% (inactive); and `COc1ccc(-c2cc(-c3nnc(SC/C(=N\O)c4ccccc4)n3-c3ccccc3)c3ccccc3n2)cc1`, with 104% (inactive).
Regarding `CC(=O)Nc1ccc([I+]c2ccc([N+](=O)[O-])cc2)cc1`, the growth is 113% (inactive).
For `O=[N+]([O-])c1ccc(NS(=O)(=O)c2ccccc2)c2ccccc12`, the growth is 51% (inactive).
For the compound `COc1ccc(-c2c(C#N)cnc(N)c2-c2nc3cc(C)c(C)cc3[nH]2)cc1`, the growth was 50.2% (inactive).
For `S=c1n(CNc2ccc(Cl)nn2)nc(-c2cc(Cl)cc(Cl)c2Cl)n1/N=C/c1ccc(Cl)cc1`, the growth is 87.4% (inactive).
With `Cc1ccc2c(c1)Nc1ccc(C)cc1C2(C)C`, the growth was 105% (inactive).
In the case of `Clc1ccc2c(NCCNc3nc(Cl)nc4ccccc34)ccnc2c1`, the growth was 38.5% (inactive).
Under `CN1CCN(Cn2nc(-c3cc(Cl)cc(Cl)c3Cl)n(/N=C/c3ccc(Cl)cc3)c2=S)CC1` stands 96.6% (inactive); under `C=C1C(=O)O[C@H]2[C@H]1CC/C(COC(=O)c1ccc(Cl)nc1)=C\CC[C@@]1(C)O[C@@H]21`, 42.1% (inactive); under `COc1ccc(/C=N/C2=NNC(C)(c3ccccc3O)N2C(Cc2c[nH]c3ccccc23)C(=O)O)cc1` (configuration not stated), 34.9% (inactive).
Then `COc1ccc(/C=C/C(=O)/C=C(/C=C/c2ccc(OC)c(OC)c2OC)OB(F)F)c(OC)c1OC`, with 32.5% (inactive).
Take `Cc1cc(N2CCOCC2)nc(N(CCNc2ccnc3cc(Cl)ccc23)Cc2ccco2)n1`: the growth is 50.8% (inactive).
Then `NN=C(c1ccc(Cl)cc1)c1ccc(Cl)cc1`, with 108% (inactive); and `Cc1cc2c(cc1C)N(C(=O)CCl)CCN2C(=O)CCl`, with -49.7% (active).
As for `COc1cccc(/C=N/C(=S)NC2(C)C3CCC(C3)C2(C)C)c1O` (configuration not stated), the growth was 83.7% (inactive).
Then `CC(=O)c1cc2c(N)c(C(=O)Nc3cccc(Cl)c3)sc2nc1C`, with 79.5% (inactive); and `CCOC(=O)c1cnc2c(OC)ccc(OC)c2c1Cl`, with 110% (inactive).
For the compound `CCOc1cccc(Nc2nc(N)nc3[nH]c4ccc(O)cc4c23)c1`, the growth is 80.4% (inactive).
On to `CC(C)CCC[C@@H](C)[C@H]1CC[C@H]2[C@@H]3CC=C4N(c5ccccc5)C(=O)CC[C@]4(C)[C@H]3CC[C@]12C`, for which the growth is 98.9% (inactive).
As to `C=C(C)[C@@H]1C/C=C(\COC(=O)[C@H](OC(C)=O)C(NC(=O)c2ccccc2)c2ccccc2)CC[C@H]2O[C@]2(C)CC/C=C(\C)CC1` (some centres not stated), the growth was 62.9% [5 µM] (inactive).
Then `C/C(=N/NC(=O)Cn1c2ccccc2c2ccncc21)c1cccs1`, with 101% (inactive); and `CC(=S)Nc1ccccc1`, with 100% (inactive).
Under `Nc1ccc(S(=O)(=O)Nc2cc(I)cc(I)c2)cc1` stands 97.5% (inactive).
For `Cc1cn([C@]2(CF)O[C@H](CO)C2C)c(=O)[nH]c1=O` (some centres not stated), the growth was 113% (inactive).
In the case of `O=C(O)c1ccccc1C(=O)c1ccc(I)cc1`, the growth was 97.5% (inactive).
For `CC(C(=O)O)N1C(N)=NNC1c1ccccc1O` (configuration not stated), the growth is 83.8% (inactive).
Regarding `COc1ccc(C2=NN(C(=O)COc3ccc(Cl)cc3)C(O)(c3cc(F)c(Cl)cc3Cl)C2)cc1OC` (configuration not stated), the growth was 19.9% (inactive).
As to `CCCCNC(=O)Oc1ccc(/C(=C(/CC)Cc2ccccc2)c2ccc(OCCCN(C)C)cc2)cc1`, the growth is 87.2% (inactive).
Under `COc1ccc(C(=O)Cn2cnc3c(Nc4cc(C(=O)Nc5ccc(N6CCN(CCO)CC6)cc5)ccc4C)ncnc32)cc1` stands 104% (inactive); under `COc1cc(NC(=O)c2cc(OC)c3ccn(C)c3c2)cc2c1C[C@]1(C)CC[C@@H](O)C(C)(C)[C@H]1O2`, 82.6% (inactive).
